The OligoGym collection

Target: ACSM5
Experiment: pooled miR-30 sensor sort-seq; sequence = guide strand
Details: shRNA
Note: reference of the scale not given here.

First: TAACTTTGGCATCAACTCGGGG
Second: TTGATCACATCGTCGTTTCTTC
The sensor-assay potency score (higher = more potent) of the first is lower: -0.74 for the first, 0.51 for the second.

First: TTTGACATCTTTAGGGTCGAAG
Second: TCCACTTGATCTCTGCTCCTGT
The sensor-assay potency score (higher = more potent) of the first is lower: -1.09 for the first, -0.0695 for the second.

Going from TGACTTCGCAATTTACTCCTTT to ATAACTTTGGCATCAACTCGGG, the sensor-assay potency score (higher = more potent) falls from -0.271 to -0.475.

First: AGAATTGATCACATCGTCGTTT
Second: TACAGCTCCACACCAGTCTGGT
The sensor-assay potency score (higher = more potent) of the first is lower: -0.999 for the first, -0.482 for the second.

First: TTGATCTCTGCTCCTGTGCCAT
Second: TACTCCTTTGGATCTTTCCAGA
The sensor-assay potency score (higher = more potent) of the first is higher: -0.903 for the first, -1.3 for the second.

First: TTGAAGAAACAGAAGGGCCGAG
Second: TTGAAGAATTGATCACATCGTC
The sensor-assay potency score (higher = more potent) of the first is lower: -0.0546 for the first, 0.691 for the second.
